Consider 43 compounds from PubChem BioAssay AID1259400 (National Center for Advancing Translational Sciences (NCATS), 2018).

About 2,100 (0.6%) of roughly 350,000 compounds were called active. About 1% were inconclusive and are not listed. The entries come from a sample that favours actives as a whole. A number with no mark means an inactive call.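 How the source made its calls: active means activity change of -60% or lower, but not beyond a set lower limit; inconclusive means change between -60% and -40%, or beyond the set limit; inactive means change above -40%.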
On the % scale 0 is the no-effect control and ±100 the full control effect.

Chain of Relaxin receptor 1 (Homo sapiens) (Q9HBX9 whole entry, looked up): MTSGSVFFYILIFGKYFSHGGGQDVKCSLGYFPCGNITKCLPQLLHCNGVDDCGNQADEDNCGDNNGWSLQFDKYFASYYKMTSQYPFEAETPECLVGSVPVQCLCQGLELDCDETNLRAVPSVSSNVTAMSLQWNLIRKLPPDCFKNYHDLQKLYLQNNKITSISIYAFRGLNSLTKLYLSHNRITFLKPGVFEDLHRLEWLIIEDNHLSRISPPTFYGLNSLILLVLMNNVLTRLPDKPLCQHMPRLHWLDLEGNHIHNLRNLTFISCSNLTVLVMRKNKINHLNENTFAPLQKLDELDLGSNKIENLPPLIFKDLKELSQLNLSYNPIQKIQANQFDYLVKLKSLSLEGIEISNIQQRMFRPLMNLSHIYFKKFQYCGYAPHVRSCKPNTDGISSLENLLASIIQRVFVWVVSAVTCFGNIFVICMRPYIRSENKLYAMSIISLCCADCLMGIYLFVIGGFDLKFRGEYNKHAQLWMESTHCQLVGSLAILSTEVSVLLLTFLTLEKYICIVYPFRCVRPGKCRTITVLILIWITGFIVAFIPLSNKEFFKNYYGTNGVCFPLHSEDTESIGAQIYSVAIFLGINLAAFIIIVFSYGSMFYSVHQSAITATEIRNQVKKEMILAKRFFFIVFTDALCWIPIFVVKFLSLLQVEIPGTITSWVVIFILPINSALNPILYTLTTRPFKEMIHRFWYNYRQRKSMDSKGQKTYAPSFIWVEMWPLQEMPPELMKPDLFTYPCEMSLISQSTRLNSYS

The assay has as its target Relaxin receptor 1 (Homo sapiens) (UniProt Q9HBX9). In words: qHTS Assay for Antagonists of the Relaxin Receptor RXFP1. To be noted: HEK293-RXFP1, relaxin-stimulated cAMP HTRF, 30 min; at 57.5 µM; stronger effect = lower value. The text has this: The relaxin hormone is involved in the variety of biological functions in normal tissues and diseases. The role of relaxin is well-established in female reproduction and parturition, mammary gland and endometrial development, maintenance of myometrial quiescence during pregnancy. Relaxin signaling through its G protein-coupled receptor (GPCR) RXFP1 results in ECM remodeling through regulation of collagen deposition, cell invasiveness, proliferation and overall tissue homeostasis. […] Recombinant human relaxin (rhRlx) is currently being tested in clinical trials as a protective agent in congestive heart failure, in treating severe preeclampsia, and as an anti-fibrotic agent in various organs. […] Upon relaxin binding RXFP1 activation leads to the activation of adenylate cyclase (AC) via G?s. cAMP will activate PKA, which phosphorylates many signaling proteins. Thus, detection of cAMP increase is an easy and reliable indication of relaxin receptor activation. To screen for antagonists of the relaxin receptor, a HEK293T cell line stably transfected with RXFP1 was used. RXFP1 activation by relaxin in presence of various concentrations of tested compounds was assayed by changes in cAMP levels as detected with a time-resolved fluorescence energy transfer (TR-FRET) cAMP detection kit.
For the primary screening, we used HTRF(R) (Homogenous Time-Resolved Fluorescence) cAMP HiRange assay (Cisbio Bioassays, 62AM6PEJ). Presence of cAMP in the cell lysate disrupts binding between the Cryptate-labeled anti-cAMP and d2-labeled cAMP pair, leading to a decrease in TR-FRET signal. The libraries were screened at two doses (57microM and 11microM), followed by a confirmation of the hits at 7-point serial dilution in the range of final concentrations [57microM - 78nM]. Data were normalized to the controls for basal activity (buffer only) and 100% activity (5 nM porcine relaxin). The EC50 values were determined from concentration-response data modeled with the standard Hill equation. NCGC Assay Protocol Summary: HiHEK (Hawaiian HEK293 LGR7 stably transfected with human RXFP1) were grown in the following media: DMEM+10%FBS+Pen/Strep + Geneticin (1mg/ml). For the assay, the cells were seeded in DMEM+Pen/Strep (with no serum & selective antibiotics) at 2,100 cells/ 3microl/well with MultiDrop Combi dispenser (Thermo Scientific, Logan, UT) onto white tissue culture treated solid bottom1536-well plates (Greiner #789173-F) and allowed to attach/recover overnight at 37 degrees C, 5% CO2. Next, 23nl/well of compound solutions in DMSO were transferred into wells with a pintool (Kalypsis, San Diego, CA). […] EC80 (relaxin at 50pM final concentration) was dispensed to the rest of the plate except columns 1&2 which were used as a negative control (EC0, buffer only), 1microl/well also. The cells were stimulated by relaxin in the presence of compounds for 30 minutes at 37 degrees C, 5% CO2. The detection reagents were prepared individually by dilution in Lysis buffer (supplied with the assay kit) just prior to dispensing. 1microl/well of cAMP-d2 and 1microl/well anti-cAMP-Eu3+-Cryptate antibodies were added simultaneously with BioRAPTR FRDtrade mark Workstation (Beckman Coulter). The plates were incubated at ambient temperature for 30 minutes and, then, FRET signal was read on Envision plate reader (PerkinElmer, Waltham, MA), at wavelengths 340nm (excitation), 615nm & 665nm (emission of donor and acceptor channels respectively).
Turning to `O=C(CN1CCN(c2ccc(Cl)cc2)CC1)c1ccccc1`, the activity change, negative = inhibition was 6.85%. Under `Cc1nn(C)cc1/C=N/NC(=O)c1sc2ccccc2c1Cl` stands -67.1% (active); under `CCCNC(=O)CCC(=O)N1Cc2ccccc2Oc2ncccc21`, -2.12%.

For the compound `CN1CC[C@H](c2c(O)cc(O)c3c(=O)cc(-c4ccccc4Cl)oc23)[C@H](O)C1`, the activity change, negative = inhibition was -7.55%.

For the compound `CC1(C)CC(N2CCN(C(c3ccccc3)c3ccccc3)CC2)=CC(=[N+]2CCCCC2)C1`, the activity change, negative = inhibition is -86.5% (active). On to `C=CCC(C(=O)c1ccccc1)[N+](C)(C)CC=C` (stereo not drawn), for which the activity change, negative = inhibition is -82.2% (active).

For the compound `c1ccc2c(NC3C4CC5CC(C4)CC3C5)nc(N3CCOCC3)nc2c1` (stereo not drawn), the activity change, negative = inhibition was -78.7% (active). Under `FC(F)(F)c1cccc(N/N=C/c2ccccc2)c1` stands 6.38%; under `Cc1ccc(C2c3[nH]c4ccccc4c3CCN2C(=O)c2cccc(C)c2)cc1` (stereo not drawn), -10.4%.

With `O=C(NCCS(=O)(=O)N1CCN(c2ccc(F)cc2)CC1)c1ccccc1Br`, the activity change, negative = inhibition is -4.07%. Under `O=C(CSc1nccn1C1CCCC1)Nc1cc(C(F)(F)F)ccc1Cl` stands -72.3% (active); under `CCN1CCN(c2ncnc3c2cnn3-c2ccc(C)c(C)c2)CC1`, -9.99%; under `COc1ccc(C(=O)NCC(c2ccc(N(C)C)cc2)N2CCc3ccccc32)c(OC)c1` (stereo not drawn), -11.3%. Under `CC(C)c1ccc(OCC(=O)N(Cc2ccc(N(C)C)cc2)C2CCS(=O)(=O)C2)cc1` (stereo not drawn) stands -31.5%; under `O=C(CCS(=O)(=O)c1cc(Br)cc2c1N(C(=O)C1CC1)CC2)Nc1ccc(Br)cc1F`, 2.95%; under `CCOC(=O)c1ccc(NC(=O)c2c(NCc3cccc(OC)c3)sc3c2CCC3)cc1`, -35.6%. To `Cc1ccccc1CNC(=O)CCC(=O)N1Cc2ccccc2Oc2ncccc21` belongs -120% (active); to `O=C(OCCN1CCOCC1)c1cccnc1Nc1cccc(C(F)(F)F)c1`, -38.4%; to `Cc1cccc(N2CCN(C3=C(c4ccccc4)C(=O)c4ccccc43)CC2)c1C`, -0.811%. With `COc1ccc(-c2csc(Nc3cccc(C)n3)n2)cc1OC`, the activity change, negative = inhibition is -15.8%. With `CCOc1ccc(-c2cc(C)n3nc(C(=O)Nc4ccc(C)c(C)c4)cc3n2)cc1`, the activity change, negative = inhibition was -24%. To `COc1ccc(Cl)cc1N(CC(=O)N1CCCCC1)S(C)(=O)=O` belongs 15.3%; to `CCOC(=O)c1c(NC(C)=O)c2c3c(sc2n1Cc1c(C)cc(C)cc1C)CCCC3`, -73.1% (active); to `COc1cccc(C(c2c(O)cc(C)n(Cc3ccco3)c2=O)N2CCN(c3ccccc3)CC2)c1` (stereo not drawn), -4.37%.

In the case of `Cc1ccc(-c2nc(S(=O)(=O)c3ccc(C)cc3)c(N3CCCCCC3)o2)cc1`, the activity change, negative = inhibition was 2.42%. Under `CCc1nnc(SCc2c(F)cccc2Cl)c2cc3sccc3n12` stands 3.15%; under `CN1CCN(c2oc(-c3ccc(COc4ccc(Cl)cc4)o3)nc2C#N)CC1`, -10.5%. Take `O=C(COc1ccc(Cl)cc1)N(Cc1ccco1)Cc1ccco1`: the activity change, negative = inhibition was -34.6%.

Regarding `CCOc1ccc(NC(=O)c2c(NCc3cccc(OC)c3OC)sc3c2CCC3)cc1`, the activity change, negative = inhibition was -17.6%. To `COC(=O)c1ccc(NC(=O)c2cnn(-c3ccc(Cl)cc3)c2C2CCN(C(=O)OC(C)(C)C)CC2)cc1` belongs -12.3%; to `O=C(CN1CCSc2ccccc21)N1CCN(c2ccccc2)CC1`, -6.69%; to `CCOc1ccc(N2CC(c3nc4ccccc4n3CCOc3ccc(OC)cc3)CC2=O)cc1` (stereo not drawn), -13%. Take `O=S(=O)(NCCS(=O)(=O)N1CCN(c2ccccc2)CC1)c1ccc(Cl)cc1`: the activity change, negative = inhibition was -36.9%.

Take `Cc1cccc(NC(=O)c2nc(S(=O)(=O)Cc3ccccc3)ncc2Cl)c1`: the activity change, negative = inhibition is -89.5% (active). Under `O=C(CN1CCOCC1)Nc1cccc([N+](=O)[O-])c1` stands -13.2%. Under `NC(=O)COc1ccc(/C=N/NC(=O)C2CCCN2S(=O)(=O)c2ccc(Cl)cc2)cc1` (stereo not drawn) stands -2.72%; under `COc1ccc2c(CNCCc3ccccc3C)c(C(=O)O)n(Cc3ccccc3C)c2c1`, -12.7%. To `COC(=O)c1nn(-c2cccc(Cl)c2)ccc1=O` belongs -8.77%; to `O=C(OCc1ccccc1)c1ccc(O)cc1`, 3.77%; to `CC1(C)CC(=O)C=C(N2CCOCC2)C1`, -12.6%. Consider `CCCc1cc(=O)n2[nH]c(NCc3ccc(CC)cc3)nc2n1`, for which the activity change, negative = inhibition is -11.6%.

Regarding `COc1ccc(OCC(O)CNCCNc2nccc(C(F)(F)F)n2)cc1` (stereo not drawn), the activity change, negative = inhibition was 6.63%. To `O=C(CC1N=C2c3ccccc3N=C(SCc3ccc(F)cc3)N2C1=O)NCc1cccs1` (stereo not drawn) belongs -7.63%.
